# An excerpt weighted towards active compounds, which were near 5.7% of everything screened.
# DRD3 agonist: agonists of human D3 dopamine receptor | P35462 | D3R DiscoveRx beta-arrestin cells, luminescence, 90 min | max activation, % | 410,000 compounds, 0.58% hits | AID 652048; in the data active = max activation above about 30%; also: 0% is about no effect
# Target sequence (P35462 whole entry, looked up): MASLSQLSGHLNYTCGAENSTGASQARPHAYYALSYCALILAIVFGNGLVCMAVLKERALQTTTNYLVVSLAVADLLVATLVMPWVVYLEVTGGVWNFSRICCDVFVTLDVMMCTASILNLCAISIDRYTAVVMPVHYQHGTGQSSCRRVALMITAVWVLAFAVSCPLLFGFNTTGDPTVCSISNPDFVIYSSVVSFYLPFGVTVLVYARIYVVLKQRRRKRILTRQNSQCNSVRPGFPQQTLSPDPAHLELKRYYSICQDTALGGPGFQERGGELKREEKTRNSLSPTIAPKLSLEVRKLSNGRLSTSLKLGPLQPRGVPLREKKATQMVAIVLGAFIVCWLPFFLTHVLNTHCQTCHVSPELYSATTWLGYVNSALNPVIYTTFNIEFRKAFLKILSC
#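 Agonist mode: compounds and dopamine controls were applied to plated cells for 90 min at 37 degrees C after an overnight attachment at 1500 cells/well. Luminescent read-out followed 30 - 60 minutes at room temperature with DiscoveRx detection reagent.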
# D3 antag: D3 dopamine receptor (human) antagonism | D3R cells, DiscoveRx beta-arrestin luminescence, antagonist mode; stronger effect = lower value | max response, negative = inhibition, % | 360,000 compounds, 2.5% hits | AID 652054; in the data active = max response below about -50%; inconclusive = no clear call, values can overlap the other calls; also: % is scaled to controls: 0 for no effect and ±100 for the full control effect
#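 Cells plated overnight at 1500 cells/well, then exposed to library compounds with dopamine controls for 90 minutes at 37 degrees C. DiscoveRx reagent added for 30–60 minutes at room temperature; luminescence read, quantitative HTS format.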
# GLP1R ag: activates the human GLP-1 receptor. P43220. HEK293 GLP-1R CRE-luciferase, luminescence, 4-6 h; cells express a hypersensitive GLP-1R form. Potency, µM (series often up to 45.6 µM), without a hit: at the highest dose activation, hits mostly activators. 380,000 compounds, 0.007% hits; also: potency is read from the fitted curve at half-maximal effect; % of control where 0% means no effect
# GLP-1R inv ag: acts as inverse agonist at human GLP-1 receptor. P43220. HEK293 GLP-1R CRE-luciferase, luminescence, 24 h; GLP-1R form is constitutively active. 410,000 compounds, 1.6% hits. Potency, µM (series often up to 38.3 µM), for inactives: top-dose activity change, negative = inhibition, actives largely listed as inhibitors; also: potency is read from the fitted curve at half-maximal effect; % is scaled to controls: 0 for no effect and ±100 for the full control effect; nearly all actives have a fitted effect of over 55% in size
#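 Inverse agonism was detected as reduced cAMP-driven luciferase luminescence after 24 h compound treatment. The cells were HEK293 clones expressing constitutively active human GLP-1R with the reporter. Reporter-only and GPR119 cell lines served as counterscreen controls.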
# HEK293 tox: cytotoxic in the GLP-1 receptor inverse agonist counter-screen. AID 624418. HEK293 cAMP-luciferase reporter cells, luminescence, 24 h. 410,000 compounds, 0.13% hits. Potency, µM (series often up to 38.3 µM), for inactives: top-dose activity change, negative = inhibition, actives largely listed as inhibitors;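 also: loss of luciferase light is scored as toxicity; potency is read from the fitted curve at half-maximal effect; % is scaled to controls: 0 for no effect and ±100 for the full control effect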
#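 Luminescence readout: signal drop marks cytotoxicity. Plated cells grew 12 h at 37 °C, 5% CO2, received 23 nL compound for 24 h, then got luciferase reagent, read after 12 min at RT.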
# ClpP mod: qHTS Assay for Activators of ClpP; ATP-dependent Clp protease proteolytic subunit (Bacillus subtilis (strain 168)), P80244; purified B. subtilis ClpP, FRET peptide cleavage, 20 min; Potency, µM (titrated, usually from 57.5 µM), for the others: at the top dose activity change, negative = active; 340,000 compounds, 1.9% hits; active = well fitted falling curve with a large enough effect; inconclusive = small, poorly fitted or top-dose-only effect; inactive = no such curve, though single readings can be large or run the other way; also: potency is read from the fitted curve at half-maximal effect; the source files actives as falling curves though it sought activators and does not explain the sign; nearly all actives have a fitted effect of over 65% in size
# Target sequence (P80244 whole entry, looked up): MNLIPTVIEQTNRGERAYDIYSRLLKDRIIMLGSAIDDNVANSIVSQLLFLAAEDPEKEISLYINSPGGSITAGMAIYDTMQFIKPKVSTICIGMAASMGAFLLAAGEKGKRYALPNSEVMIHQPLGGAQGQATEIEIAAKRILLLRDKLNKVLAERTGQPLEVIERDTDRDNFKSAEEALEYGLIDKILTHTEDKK
#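 FRET quenching reversal measured ClpP activation: 10 microg/mL B. subtilis ClpP at pH 8 with the FRET-FV decapeptide, read at 430 nm after 320 nm excitation. The 20-min minus 0-min signal was scaled between DMSO/no-enzyme wells and ADEP (5.8 microM final).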
# Numbers without * were called inactive; ? = inconclusive; / = no result shown; [ ] = dose if it differs, or a comment. Unless noted, calls follow the shape of the dose curve; as a rule, active = well fitted curve in the direction sought with a large enough effect; inconclusive = small, poorly fitted or top-dose-only effect, or another doubt; inactive = no such curve, though single readings can be large; an effect the other way counts as inactive or inconclusive.
SMILES,DRD3 agonist,D3 antag,GLP1R ag,GLP-1R inv ag,HEK293 tox,ClpP mod
COc1ccc(C(CNC(=O)c2cc3c(s2)CCC(C)C3)N2CCCC2)cc1 (stereo unspecified),-24,-105*,6%,?,?,-7%
O=[N+]([O-])c1cccc(/C=N/n2cnnc2)c1,10,1,12%,8%,-5%,/
CC(=O)N(C)c1ccc(/C=C2\C=Cc3ccccc32)cc1,/,/,/,/,/,0%
O=C(CSc1nc(O)c(C(c2ccccc2)c2ccccc2)c(=O)[nH]1)N1CCOCC1,-18,-62*,4%,30%,-5%,/
CCOC(=O)c1ccc(NC(=S)N(CCCN2CCCCCC2)Cc2ccco2)cc1,-22,-28,10%,?,?,-1%
Cn1c(NCCc2ccncc2)nc2cc(-c3ccccc3)sc2c1=O,1,-9,10%,27%,17%,?
COc1ccc(Cn2ccc3nc(C)c(C(=O)Nc4ccc(OC(F)(F)F)cc4)cc3c2=O)cc1,5,/,/,?,-23%,25µM*
CC(C)=CCCC(C)CN(C)CCc1ccccn1 (stereo unspecified),-60,-64*,4%,-4%,-17%,-2%
CCOC(=O)c1c(NC(=O)CN2CCN(C)CC2)sc(C(=O)Nc2ccccc2)c1C,-1,-1,17%,13µM*,-13%,/
COC(=O)c1ccccc1OCCCCN1CC(C)OC(C)C1 (stereo unspecified),0,-29,2%,11%,-2%,-5%
CCc1cccc(C)c1NC(=O)C(CC)Sc1nc2ccncc2[nH]1 (stereo unspecified),0,/,/,4%,-6%,1%
CC1(C(=O)Nc2cccc(Oc3ccccc3)c2)CCN1C1Cc2ccccc2C1 (stereo unspecified),6,14,5%,?,1%,-4%
CCn1nc(C(=O)OCC(=O)Nc2nc(-c3ccc(OC)cc3)cs2)c2ccccc2c1=O,35*,90,12%,5%,3%,-1%
Cc1c(N)cccc1[N+](=O)[O-],18,3,8%,-1%,5%,-2%
O=C(Nc1cccc(F)c1)N1CCN(C/C=C/c2ccccc2)CC1,1,?,-3%,8.9µM*,-15%,-2%
Cc1ccc(NC(=O)CSc2nc3nccnc3c(=O)n2CCc2c[nH]c3ccccc23)c(C)c1,-2,/,/,2%,-12%,2%
CCc1ccccc1NC(=O)NC1CC2CCC(C1)N2Cc1cccs1 (stereo unspecified),-30,-54*,0%,-26%,-4%,0%
COC(=O)c1[nH]c2cccc(OC)c2c1NC(=O)C(C)N1CCC(C)CC1 (stereo unspecified),-15,-9,18%,0%,2%,32µM*
NC(=O)CSc1nnc(-c2ccco2)n1-c1ccccc1,1,4,7%,7%,1%,-2%
COc1ccc(N=CC2=C(O)c3ccccc3C2=O)c(OC)c1,-4,-58*,-20%,?,-25%,0%
COC1=CC(=O)OC(c2cccc([N+](=O)[O-])c2)C1 (stereo unspecified),-1,3,/,13%,6%,0%
CCc1nc(N)c(C#N)c(-c2cccnc2)c1C,2,22,1%,0%,-14%,-23%
N#Cc1ccc(CSc2nnc(-c3ccccn3)n2-c2ccccc2)cc1,-1,-4,2%,-6%,13%,-6%
COc1ccc(C(NC(=O)C(C)C)c2c(O)ccc3ccccc23)cc1 (stereo unspecified),-5,-22,3%,?,?,2%
O=C(COC(=O)c1cccc2ccccc12)Nc1ncc(C(F)(F)F)cc1Cl,-6,7,-9%,2%,6%,35µM*
SMILES,DRD3 agonist,D3 antag,GLP1R ag,GLP-1R inv ag,HEK293 tox,ClpP mod
COc1ccc2nc3c(cc2c1)c(NC(=O)CC(C)C)nn3CC(C)C,4,-9,2%,?,54%,-7%
O=C(CN1C(=O)CSc2ccc(S(=O)(=O)N3CCCCC3)cc21)NCc1ccc(F)cc1Cl,-16,/,-4%,?,-11%,-1%
c1ccc(-c2ncnc3cc4n(c23)CCC4)cc1,4,-2,2%,50%,-2%,28µM*
COCCCNCCCCOc1ccc(C)cc1[N+](=O)[O-],-34,-70*,1%,?,9%,?
CCOC(=O)c1[nH]c2ccccc2c1NC(=O)c1ccccc1OCC,-1,/,/,?,?,-5%
O=C(Nc1ccccc1C(=O)O)c1cccc(C(=O)Nc2ccccc2C(=O)O)c1,30*,102,-4%,141%,-14%,/
c1ccc2oc(-c3ccc4nc[nH]c4c3)nc2c1,4,42,1%,58%,-5%,25µM*
COc1ccc(OCCN2CCN(C(=O)c3ccc(OC)cc3)CC2)cc1,92*,0,5%,-7%,-9%,/
C[C@@H](O)[C@H]1C(=O)N2C(C(=O)O)=C(SCCN=CN)C[C@H]12,-1,/,/,/,/,/
Fc1ccc(C(CCCn2nnc(-c3cccnc3)n2)c2ccc(F)cc2)cc1,3,28,-2%,10µM*,-9%,-3%
O=C(NCc1nnnn1-c1ccc(Cl)cc1)c1ccc(Br)o1,2,1,0%,7%,-5%,16µM*
Cc1c(C(=O)N2CCC2)oc2c(F)cccc12,-1,22,8%,11%,10%,13µM*
COC(=O)c1[nH]c2ccc(C)cc2c1NC(=O)CN1CCN(Cc2ccccc2)CC1,4,1,-2%,?,?,14µM*
O=c1cc(-c2ccc(O)c(O)c2)oc2cc(O)cc(O)c12,43*,55,2%,2%,-23%,-2%
Cc1ccc(CN(Cc2ccco2)c2cnc(S(C)(=O)=O)nc2C(=O)Nc2ccc(Br)cc2)o1,-7,/,/,?,-8%,-10%
CCC(c1nnnn1-c1ccc2c(c1)OCCO2)N1CCN(C(=O)C2CCCO2)CC1 (stereo unspecified),2,40,3%,8%,-1%,-2%
CC(C)Nc1nc2c(S(=O)(=O)c3cccc(Cl)c3)nnn2c2ccsc12,-13,/,/,25%,9%,-7%
CCc1ccccc1OC[C@@H](O)CN[C@H]1CCCc2ccccc21,-59,-53*,-2%,?,-21%,-2%
Cc1nn(-c2ccccc2)c2c1N(CC(=O)NCc1ccc(N(C)C)cc1)C(=O)CS2,-6,/,/,-5%,5%,-2%
COC(=O)c1cc2sc(Cl)cc2n1Cc1c(C)cc(C)cc1C,-2,/,/,3%,3%,2%
